In the supplement of paper PMC10849652:
Targets with a hit are over-represented here; the source holds about 7,900 in all. About 0.6% of all pairs of compound and target were hits.

What was measured:
Experiment in all cases: log2 fold change, soluble protein after heating vs DMSO (PISA); higher = thermal stabilisation; K562 cells, 10 uM, 30 min; active = over 0.2 and 3.5 SD of the protein, either way, in both replicates (recomputed)
[1] = compound: CS(=O)(=O)c1ccc(-c2cnc(N)c(C(=O)Nc3ccccc3)n2)cc1
Method in brief: (§1)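 K562 cells at 2×10^6 cells/mL were treated with 10 μM compound for 30 min. Aliquots were heated for 3 min across 48°C-58°C, pooled, and extracted in PBS with 0.5% NP-40 at 4°C; soluble protein was the supernatant after 21,000xg for 90 min. Soluble protein was quantified by TMTpro 16plex LC-MS/MS with channel sums equalised, and reported as log2 fold change in thermal stability against DMSO controls, with values from duplicates.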

crizotinib = compound: C[C@@H](Oc1cc(-c2cnn(C3CCNCC3)c2)cnc1N)c1c(Cl)ccc(F)c1Cl [crizotinib]
Method in brief: as §1

[2] = compound: C[C@@H]1COCCN1C2=NC(=NC(=C2)C3(CC3)S(=O)(=O)C)C4=C5C=CNC5=CC=C4
Method in brief: as §1

[3] = compound: C[C@H](C1=CC=C(C=C1)C(=O)NC2=C3C=CNC3=NC=C2)N
Method in brief: as §1

duvelisib = compound: C[C@H](Nc1ncnc2nc[nH]c12)c1cc2cccc(Cl)c2c(=O)n1-c1ccccc1 [duvelisib]
Method in brief: as §1

gandotinib = compound: Cc1cc(Nc2cc(CN3CCOCC3)c3nc(C)c(Cc4ccc(Cl)cc4F)n3n2)n[nH]1 [gandotinib]
Method in brief: as §1

tozasertib = compound: Cc1cc(Nc2cc(N3CCN(C)CC3)nc(Sc3ccc(NC(=O)C4CC4)cc3)n2)n[nH]1 [tozasertib]
Method in brief: as §1

[4] = compound: Cc1cc(SCc2sc(-c3ccc(C(F)(F)F)cc3)nc2C)ccc1OCC(=O)O
Method in brief: as §1

doramapimod = compound: Cc1ccc(-n2nc(C(C)(C)C)cc2NC(=O)Nc2ccc(OCCN3CCOCC3)c3ccccc23)cc1 [doramapimod]
Method in brief: as §1

ispinesib = compound: Cc1ccc(C(=O)N(CCCN)[C@@H](c2nc3cc(Cl)ccc3c(=O)n2Cc2ccccc2)C(C)C)cc1 [ispinesib]
Method in brief: as §1

bafetinib = compound: Cc1ccc(NC(=O)c2ccc(CN3CC[C@H](N(C)C)C3)c(C(F)(F)F)c2)cc1Nc1nccc(-c2cncnc2)n1 [bafetinib]
Method in brief: as §1

[5] = compound: Cc1cccc(CC(=O)N2CCc3c2ccc(-c2cn(C)c4ncnc(N)c24)c3F)n1
Method in brief: as §1

nilotinib = compound: Cc1cn(-c2cc(NC(=O)c3ccc(C)c(Nc4nccc(-c5cccnc5)n4)c3)cc(C(F)(F)F)c2)cn1 [nilotinib]
Method in brief: as §1

[6] = compound: Cc1nc(Nc2n[nH]c3c2CN(C(=O)N[C@H](CN(C)C)c2ccccc2)C3(C)C)c2sccc2n1
Method in brief: as §1

dasatinib = compound: Cc1nc(Nc2ncc(C(=O)Nc3c(C)cccc3Cl)s2)cc(N2CCN(CCO)CC2)n1 [dasatinib]
Method in brief: as §1

[7] = compound: Cc1ncc(-c2ccnc(Nc3ccc(S(C)(=O)=O)cc3)n2)n1C(C)C
Method in brief: as §1

[8] = compound: Cn1cc(-c2ccc3c(c2)CCN3C(=O)Cc2cccc(C(F)(F)F)c2)c2c(N)ncnc21
Method in brief: as §1

[9] = compound: Cn1cc(-c2ccc3nnc(C(F)(F)c4ccc5ncccc5c4)n3n2)cn1
Method in brief: as §1

tipifarnib = compound: Cn1cncc1[C@@](N)(c1ccc(Cl)cc1)c1ccc2c(c1)c(-c1cccc(Cl)c1)cc(=O)n2C [tipifarnib]
Method in brief: as §1

mubritinib = compound: FC(F)(F)c1ccc(/C=C/c2nc(COc3ccc(CCCCn4ccnn4)cc3)co2)cc1 [mubritinib]
Method in brief: as §1

Measured: log2 fold change

NCKAP1 isoform 2 (UniProt Q9Y2A7)
UniProt Q9Y2A7, sequence (Q9Y2A7 whole entry, looked up): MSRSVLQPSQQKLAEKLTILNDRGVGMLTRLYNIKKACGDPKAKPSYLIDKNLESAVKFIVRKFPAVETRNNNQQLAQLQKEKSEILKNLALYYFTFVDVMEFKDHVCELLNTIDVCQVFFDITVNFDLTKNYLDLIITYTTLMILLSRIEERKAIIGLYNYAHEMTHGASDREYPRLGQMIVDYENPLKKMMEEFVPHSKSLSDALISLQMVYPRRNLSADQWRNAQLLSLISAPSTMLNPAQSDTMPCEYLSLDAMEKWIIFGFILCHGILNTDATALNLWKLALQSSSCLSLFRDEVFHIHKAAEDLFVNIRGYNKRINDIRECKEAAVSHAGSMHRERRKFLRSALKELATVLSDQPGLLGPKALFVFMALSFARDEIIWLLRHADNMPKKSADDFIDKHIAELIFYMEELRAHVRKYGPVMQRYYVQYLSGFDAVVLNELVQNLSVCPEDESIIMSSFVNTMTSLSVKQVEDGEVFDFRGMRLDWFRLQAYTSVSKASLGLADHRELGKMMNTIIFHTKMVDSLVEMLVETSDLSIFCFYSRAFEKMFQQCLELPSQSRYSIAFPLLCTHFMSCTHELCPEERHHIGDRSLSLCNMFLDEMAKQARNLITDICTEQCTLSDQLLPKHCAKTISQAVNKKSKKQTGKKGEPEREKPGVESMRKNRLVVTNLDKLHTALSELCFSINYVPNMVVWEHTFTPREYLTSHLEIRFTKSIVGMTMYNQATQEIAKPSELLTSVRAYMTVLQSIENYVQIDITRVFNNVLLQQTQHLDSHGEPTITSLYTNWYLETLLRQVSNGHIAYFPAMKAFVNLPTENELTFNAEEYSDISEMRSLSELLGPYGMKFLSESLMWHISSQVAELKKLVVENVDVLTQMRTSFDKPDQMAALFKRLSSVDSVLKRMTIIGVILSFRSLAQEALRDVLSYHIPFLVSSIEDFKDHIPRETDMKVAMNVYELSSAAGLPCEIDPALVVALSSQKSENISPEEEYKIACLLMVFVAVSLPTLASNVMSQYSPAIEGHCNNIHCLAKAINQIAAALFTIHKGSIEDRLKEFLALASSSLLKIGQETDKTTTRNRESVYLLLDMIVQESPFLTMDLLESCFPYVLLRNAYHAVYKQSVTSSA
inactive: [1] -0.021 | crizotinib -0.071 | [2] 0 | [3] -0.08 | duvelisib -0.006 | gandotinib -0.093 | tozasertib -0.017 | [4] 0.031 | doramapimod -0.027 | ispinesib 0.034 | bafetinib -0.028 | [5] 0.08 | nilotinib -0.016 | [6] -0.045 | dasatinib -0.096 | [7] -0.04 | [8] 0.04 | [9] -0.004 | tipifarnib -0.005 | mubritinib 0.002

NOLC1 isoform 2 (UniProt Q14978)
inactive: [1] -0.019 | crizotinib -0.135 | [2] 0.141 | [3] -0.154 | duvelisib -0.043 | gandotinib -0.023 | tozasertib -0.032 | [4] -0.038 | doramapimod 0.047 | ispinesib 0.179 | bafetinib 0.105 | [5] -0.031 | nilotinib 0.1 | [6] -0.1 | dasatinib 0.145 | [8] -0.013 | [9] 0.02 | tipifarnib 0.027 | mubritinib -0.031
active: [7] -0.376

MSH3 (UniProt P20585)
UniProt P20585, sequence (P20585 whole entry, looked up): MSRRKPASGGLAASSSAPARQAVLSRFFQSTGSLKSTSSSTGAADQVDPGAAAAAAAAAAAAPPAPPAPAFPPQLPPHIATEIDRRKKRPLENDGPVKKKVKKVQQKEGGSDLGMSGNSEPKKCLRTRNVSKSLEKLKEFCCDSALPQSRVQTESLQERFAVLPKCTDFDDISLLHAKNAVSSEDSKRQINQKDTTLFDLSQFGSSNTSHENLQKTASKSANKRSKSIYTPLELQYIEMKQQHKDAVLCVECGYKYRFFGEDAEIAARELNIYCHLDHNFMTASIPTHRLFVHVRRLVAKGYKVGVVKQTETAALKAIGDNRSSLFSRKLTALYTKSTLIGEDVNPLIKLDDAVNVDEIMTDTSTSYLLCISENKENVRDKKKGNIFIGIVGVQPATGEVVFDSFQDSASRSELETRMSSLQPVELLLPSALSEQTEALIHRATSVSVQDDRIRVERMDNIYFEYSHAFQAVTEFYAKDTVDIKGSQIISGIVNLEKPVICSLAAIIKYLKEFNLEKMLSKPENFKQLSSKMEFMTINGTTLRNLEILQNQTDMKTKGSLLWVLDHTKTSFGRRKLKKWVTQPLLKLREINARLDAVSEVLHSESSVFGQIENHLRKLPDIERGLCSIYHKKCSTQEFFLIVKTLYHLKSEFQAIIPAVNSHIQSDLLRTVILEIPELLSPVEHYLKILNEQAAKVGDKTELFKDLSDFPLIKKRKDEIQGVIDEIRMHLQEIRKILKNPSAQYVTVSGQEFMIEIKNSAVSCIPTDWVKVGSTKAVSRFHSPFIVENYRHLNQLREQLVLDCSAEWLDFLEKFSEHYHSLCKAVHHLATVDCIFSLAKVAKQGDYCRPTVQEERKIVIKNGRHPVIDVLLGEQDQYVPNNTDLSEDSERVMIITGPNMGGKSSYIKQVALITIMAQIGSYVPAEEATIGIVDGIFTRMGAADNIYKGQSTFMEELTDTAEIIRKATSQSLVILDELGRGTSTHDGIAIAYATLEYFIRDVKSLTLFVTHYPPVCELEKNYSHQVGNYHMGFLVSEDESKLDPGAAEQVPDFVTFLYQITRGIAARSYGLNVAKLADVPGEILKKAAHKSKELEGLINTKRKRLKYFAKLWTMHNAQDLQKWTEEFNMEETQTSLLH
inactive: [1] -0.029 | crizotinib 0.045 | [2] -0.031 | [3] 0.047 | duvelisib 0.07 | gandotinib -0.096 | tozasertib -0.003 | [4] 0.024 | doramapimod 0.035 | ispinesib 0.088 | bafetinib -0.012 | [5] 0.051 | nilotinib -0.046 | [6] -0.014 | dasatinib -0.038 | [7] 0.052 | [8] -0.032 | [9] 0.009 | tipifarnib -0.029 | mubritinib 0.167

MINK1 (UniProt Q8N4C8)
inactive: [1] 0.032 | crizotinib -0.207 | [2] -0.038 | [3] -0.067 | duvelisib 0.022 | gandotinib -0.024 | tozasertib -0.149 | [4] 0.073 | doramapimod -0.035 | ispinesib -0.032 | bafetinib -0.031 | [5] -0.04 | nilotinib -0.025 | [6] -0.062 | [7] -0.09 | [8] 0.02 | [9] -0.042 | tipifarnib 0.018 | mubritinib 0.014
active: dasatinib -0.222

MIS12 (UniProt Q9H081)
UniProt Q9H081, sequence (Q9H081 whole entry, looked up): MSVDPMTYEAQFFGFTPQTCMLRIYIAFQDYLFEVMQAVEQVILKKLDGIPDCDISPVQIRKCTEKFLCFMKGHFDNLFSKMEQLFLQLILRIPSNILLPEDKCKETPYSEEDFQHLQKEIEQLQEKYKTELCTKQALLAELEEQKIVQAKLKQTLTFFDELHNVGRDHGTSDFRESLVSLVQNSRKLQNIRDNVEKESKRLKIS
inactive: [1] 0.016 | crizotinib -0.064 | [2] -0.03 | [3] -0.099 | duvelisib 0.037 | gandotinib -0.012 | tozasertib 0.153 | [4] 0.009 | doramapimod -0.019 | ispinesib -0.034 | bafetinib -0.05 | [5] 0.017 | nilotinib -0.062 | [6] -0.048 | dasatinib -0.114 | [7] 0.037 | [8] -0.028 | [9] 0.005 | tipifarnib 0.016 | mubritinib 0.071

PAK1 isoform 2 (UniProt Q13153)
UniProt Q13153, sequence (Q13153 whole entry, looked up): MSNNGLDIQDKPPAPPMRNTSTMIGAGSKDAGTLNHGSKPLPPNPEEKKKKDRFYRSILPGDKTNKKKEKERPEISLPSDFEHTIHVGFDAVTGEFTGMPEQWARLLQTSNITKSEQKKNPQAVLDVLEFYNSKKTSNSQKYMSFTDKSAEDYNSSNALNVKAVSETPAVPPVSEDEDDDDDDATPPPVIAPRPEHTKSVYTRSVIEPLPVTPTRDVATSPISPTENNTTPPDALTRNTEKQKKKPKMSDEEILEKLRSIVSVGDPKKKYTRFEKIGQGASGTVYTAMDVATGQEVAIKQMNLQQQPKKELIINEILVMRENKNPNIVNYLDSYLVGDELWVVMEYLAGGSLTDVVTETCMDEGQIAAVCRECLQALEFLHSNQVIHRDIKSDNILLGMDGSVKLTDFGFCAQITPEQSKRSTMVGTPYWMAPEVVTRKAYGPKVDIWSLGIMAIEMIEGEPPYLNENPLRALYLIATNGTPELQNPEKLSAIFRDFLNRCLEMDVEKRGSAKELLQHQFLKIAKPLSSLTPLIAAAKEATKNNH
active: [3] -0.308
inactive: [1] 0.009 | crizotinib 0.054 | [2] 0.063 | duvelisib 0.09 | gandotinib -0.098 | tozasertib -0.076 | [4] 0.056 | doramapimod -0.155 | ispinesib 0.084 | bafetinib -0.017 | [5] 0.04 | nilotinib 0.03 | [6] 0.036 | dasatinib -0.025 | [7] -0.027 | [8] 0.041 | [9] 0.035 | tipifarnib -0.004 | mubritinib 0.015

OPA1 isoform 2 (UniProt O60313)
UniProt O60313, sequence (O60313 whole entry, looked up): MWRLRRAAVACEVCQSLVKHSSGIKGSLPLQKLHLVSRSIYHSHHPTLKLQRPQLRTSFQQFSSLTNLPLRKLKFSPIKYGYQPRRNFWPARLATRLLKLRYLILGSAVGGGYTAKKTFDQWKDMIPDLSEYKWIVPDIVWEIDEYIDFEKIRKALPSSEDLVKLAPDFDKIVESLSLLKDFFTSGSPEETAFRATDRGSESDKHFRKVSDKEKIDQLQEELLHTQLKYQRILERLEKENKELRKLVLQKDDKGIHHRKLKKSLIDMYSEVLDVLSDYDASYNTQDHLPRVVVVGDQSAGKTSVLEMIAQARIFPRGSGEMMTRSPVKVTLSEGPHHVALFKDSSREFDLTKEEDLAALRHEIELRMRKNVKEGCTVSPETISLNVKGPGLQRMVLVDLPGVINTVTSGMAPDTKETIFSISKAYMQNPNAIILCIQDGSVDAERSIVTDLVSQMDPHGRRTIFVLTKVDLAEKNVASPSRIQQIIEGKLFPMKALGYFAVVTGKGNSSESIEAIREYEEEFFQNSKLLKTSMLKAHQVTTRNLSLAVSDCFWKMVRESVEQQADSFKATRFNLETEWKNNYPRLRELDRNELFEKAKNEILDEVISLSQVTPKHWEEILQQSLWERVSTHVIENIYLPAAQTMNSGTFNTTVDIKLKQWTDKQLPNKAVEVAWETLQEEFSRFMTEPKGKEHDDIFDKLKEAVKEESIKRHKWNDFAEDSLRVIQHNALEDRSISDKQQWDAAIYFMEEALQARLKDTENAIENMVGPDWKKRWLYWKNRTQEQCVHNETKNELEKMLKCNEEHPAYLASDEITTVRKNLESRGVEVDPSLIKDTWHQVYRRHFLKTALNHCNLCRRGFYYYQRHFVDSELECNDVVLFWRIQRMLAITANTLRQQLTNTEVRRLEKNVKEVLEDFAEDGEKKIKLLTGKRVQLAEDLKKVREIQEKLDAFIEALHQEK
active: crizotinib -0.326 | ispinesib -0.337
inactive: [1] 0.056 | [2] 0.048 | [3] -0.003 | duvelisib 0.034 | gandotinib -0.063 | tozasertib -0.075 | [4] 0.054 | doramapimod -0.031 | bafetinib -0.022 | [5] 0.069 | nilotinib -0.039 | [6] -0.025 | dasatinib -0.169 | [7] -0.004 | [8] 0.054 | [9] -0.031 | tipifarnib -0.12 | mubritinib 0.062

ORC3 isoform 2 (UniProt Q9UBD5)
UniProt Q9UBD5, sequence (Q9UBD5 whole entry, looked up): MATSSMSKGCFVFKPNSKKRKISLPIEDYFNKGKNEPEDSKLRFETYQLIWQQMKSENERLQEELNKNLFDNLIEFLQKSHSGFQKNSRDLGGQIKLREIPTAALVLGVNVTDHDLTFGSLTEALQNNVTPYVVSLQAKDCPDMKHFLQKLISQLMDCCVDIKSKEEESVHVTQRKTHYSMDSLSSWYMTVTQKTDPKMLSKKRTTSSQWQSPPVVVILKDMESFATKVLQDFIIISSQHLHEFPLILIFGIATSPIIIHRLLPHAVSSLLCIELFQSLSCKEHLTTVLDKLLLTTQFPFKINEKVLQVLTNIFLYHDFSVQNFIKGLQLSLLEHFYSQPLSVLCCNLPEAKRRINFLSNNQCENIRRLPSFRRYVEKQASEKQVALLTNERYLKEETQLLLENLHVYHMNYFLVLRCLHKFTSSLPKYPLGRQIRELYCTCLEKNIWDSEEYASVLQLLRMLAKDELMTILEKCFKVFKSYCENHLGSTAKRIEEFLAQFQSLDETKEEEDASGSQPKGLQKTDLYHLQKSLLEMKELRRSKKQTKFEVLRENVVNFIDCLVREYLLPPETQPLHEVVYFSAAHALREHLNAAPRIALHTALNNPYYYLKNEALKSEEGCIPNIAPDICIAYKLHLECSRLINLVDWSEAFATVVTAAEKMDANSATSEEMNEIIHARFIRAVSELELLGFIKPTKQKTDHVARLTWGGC
inactive: [1] -0.054 | [2] 0.015 | [3] -0.005 | duvelisib -0.03 | gandotinib -0.044 | tozasertib 0.062 | [4] 0.177 | doramapimod 0.016 | ispinesib -0.17 | bafetinib -0.032 | [5] 0.099 | nilotinib -0.262 | [6] -0.254 | dasatinib -0.298 | [7] -0.118 | [8] 0.067 | [9] 0.109 | tipifarnib 0.086 | mubritinib 0.029
active: crizotinib -0.434
